Measurements from PubChem BioAssay AID1159580 (chemical genetic matrix, 2015).
The campaign covered roughly 5,500 compounds. About 2,000 (36%) were called active. Not shown: some 18% with an inconclusive outcome. Rule as the data show it: active = normalized growth mostly below about 0.91 (no sharp cut-off); inconclusive = no clear call, values can overlap the other calls; inactive = mostly above about 0.92. The list shows a part of the results.

Assay: chemical genetic growth profiling, strain panel (AID 1159580);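 also: tested at 20 µM; growth read once vehicle control cultures reached saturation at 30 °C; 1 = growth at the plate median or of vehicle wells; lower values mean less growth of the strain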
Conditions: growth OD

Measured: normalized growth

CC(=O)C1CCC2C3CCC4C[C@H](O)CCC4(C)C3C[C@H](O)C12C (some centres not stated)
inactive: S. cerevisiae deletion strains, locus YJL187C, strain SWE1, stronger effect = lower value 0.965 | S. cerevisiae deletion strains, locus YJR066W, strain TOR1, stronger effect = lower value 0.923 | S. cerevisiae deletion strains, locus YKL009W, strain mrt4, stronger effect = lower value 1.02 | S. cerevisiae deletion strains, locus YKL068W, stronger effect = lower value 0.992 | S. cerevisiae deletion strains, locus YKL085W, strain MDH1 (second series), stronger effect = lower value 0.987 | S. cerevisiae deletion strains, locus YKL085W, strain MDH1, stronger effect = lower value 0.987 | S. cerevisiae deletion strains, locus YKL160W, strain elf1, stronger effect = lower value 0.964 | S. cerevisiae deletion strains, locus YKR001C, strain vps1, stronger effect = lower value 1.04 | S. cerevisiae deletion strains, locus YKR026C, strain gcn3, stronger effect = lower value 0.962 | S. cerevisiae deletion strains, locus YKR091W, strain srl3, stronger effect = lower value 0.972 | S. cerevisiae deletion strains, locus YLL001W, strain dnm1, stronger effect = lower value 0.98 | S. cerevisiae deletion strains, locus YLL026W, stronger effect = lower value 0.968 | S. cerevisiae deletion strains, locus YLL041C, strain sdh2, stronger effect = lower value 0.963 | S. cerevisiae deletion strains, locus YLR027C, strain aat2, stronger effect = lower value 0.985 | S. cerevisiae deletion strains, locus YLR039C, strain RIC1, stronger effect = lower value 1.21 | S. cerevisiae deletion strains, locus YLR058C, strain SHM2, stronger effect = lower value 1.05 | S. cerevisiae deletion strains, locus YLR102C, strain apc9, stronger effect = lower value 1.01 | S. cerevisiae deletion strains, locus YLR113W, strain HOG1, stronger effect = lower value 1.12 | S. cerevisiae deletion strains, locus YLR221C, strain rsa3, stronger effect = lower value 0.984 | S. cerevisiae deletion strains, locus YLR258W, strain gsy2, stronger effect = lower value 0.962 | S. cerevisiae deletion strains, locus YLR262C, strain YPT6 (second series), stronger effect = lower value 0.991 | S. cerevisiae deletion strains, locus YLR262C, strain YPT6, stronger effect = lower value 1.19 | S. cerevisiae deletion strains, locus YLR268W, strain sec22, stronger effect = lower value 1.02 | S. cerevisiae deletion strains, locus YLR320W, strain mms22, stronger effect = lower value 0.99 | S. cerevisiae deletion strains, locus YLR330W, strain CHS5, stronger effect = lower value 1.03 | S. cerevisiae deletion strains, locus YLR342W, strain FKS1, stronger effect = lower value 0.977 | S. cerevisiae deletion strains, locus YLR357W, strain rsc2, stronger effect = lower value 0.98 | S. cerevisiae deletion strains, locus YLR370C, strain arc18, stronger effect = lower value 0.98 | S. cerevisiae deletion strains, locus YLR371W, strain rom2, stronger effect = lower value 1.02 | S. cerevisiae deletion strains, locus YLR384C, strain iki3, stronger effect = lower value 0.97 | S. cerevisiae deletion strains, locus YLR418C, strain cdc73, stronger effect = lower value 1.07 | S. cerevisiae deletion strains, locus YML016C, strain PPZ1, stronger effect = lower value 1.03 | S. cerevisiae deletion strains, locus YML032C, strain rad52, stronger effect = lower value 1.01 | S. cerevisiae deletion strains, locus YML120C, strain ndi1, stronger effect = lower value 1 | S. cerevisiae deletion strains, locus YML124C, strain tub3, stronger effect = lower value 0.998 | S. cerevisiae deletion strains, locus YMR058W, strain fet3, stronger effect = lower value 0.968 | S. cerevisiae deletion strains, locus YMR078C, strain ctf18, stronger effect = lower value 0.989 | S. cerevisiae deletion strains, locus YMR125W, strain sto1, stronger effect = lower value 0.943 | S. cerevisiae deletion strains, locus YMR129W, stronger effect = lower value 0.973 | S. cerevisiae deletion strains, locus YMR205C, strain PFK2, stronger effect = lower value 0.987 | S. cerevisiae deletion strains, locus YMR223W, strain ubp8, stronger effect = lower value 1.03 | S. cerevisiae deletion strains, locus YMR231W, strain pep5, stronger effect = lower value 0.978 | S. cerevisiae deletion strains, locus YMR307W, strain GAS1, stronger effect = lower value 1.34 | S. cerevisiae deletion strains, locus YNL067W, strain RPL9B, stronger effect = lower value 1.02 | S. cerevisiae deletion strains, locus YNL071W, strain lat1, stronger effect = lower value 0.975 | S. cerevisiae deletion strains, locus YNL183C, strain NPR1, stronger effect = lower value 0.956 | S. cerevisiae deletion strains, locus YNL209W, strain ssb2, stronger effect = lower value 0.967 | S. cerevisiae deletion strains, locus YNL233W, strain BNI4, stronger effect = lower value 1.07 | S. cerevisiae deletion strains, locus YNL248C, strain rpa49, stronger effect = lower value 0.975 | S. cerevisiae deletion strains, locus YNL250W, strain rad50, stronger effect = lower value 0.999 | S. cerevisiae deletion strains, locus YNL271C, strain bni1, stronger effect = lower value 1.01 | S. cerevisiae deletion strains, locus YNL298W, strain CLA4, stronger effect = lower value 1.01 | S. cerevisiae deletion strains, locus YNL307C, strain MCK1, stronger effect = lower value 0.994 | S. cerevisiae deletion strains, locus YNL322C, strain KRE1 (second series), stronger effect = lower value 0.979 | S. cerevisiae deletion strains, locus YNL322C, strain KRE1, stronger effect = lower value 1.02 | S. cerevisiae deletion strains, locus YNR049C, strain mso1, stronger effect = lower value 0.961 | S. cerevisiae deletion strains, locus YNR052C, strain pop2, stronger effect = lower value 1 | S. cerevisiae deletion strains, locus YOL006C, strain TOP1, stronger effect = lower value 1.37 | S. cerevisiae deletion strains, locus YOL012C, strain htz1 1.2 | S. cerevisiae deletion strains, locus YOL147C, strain pex11, stronger effect = lower value 0.995 | S. cerevisiae deletion strains, locus YOR001W, strain rrp6, stronger effect = lower value 0.961 | S. cerevisiae deletion strains, locus YOR061W, strain CKA2, stronger effect = lower value 1.03 | S. cerevisiae deletion strains, locus YOR069W, strain VPS5, stronger effect = lower value 1.02 | S. cerevisiae deletion strains, locus YOR070C, strain gyp1, stronger effect = lower value 0.982 | S. cerevisiae deletion strains, locus YOR080W, strain dia2, stronger effect = lower value 0.98 | S. cerevisiae deletion strains, locus YOR083W, strain WHI5, stronger effect = lower value 0.958 | S. cerevisiae deletion strains, locus YOR106W, strain vam3, stronger effect = lower value 0.913 | S. cerevisiae deletion strains, locus YOR136W, strain idh2, stronger effect = lower value 1 | S. cerevisiae deletion strains, locus YOR144C, strain elg1, stronger effect = lower value 0.996 | S. cerevisiae deletion strains, locus YOR184W, strain ser1, stronger effect = lower value 1.02 | S. cerevisiae deletion strains, locus YOR231W, strain MKK1, stronger effect = lower value 1.03 | S. cerevisiae deletion strains, locus YOR265W, strain rbl2, stronger effect = lower value 0.993 | S. cerevisiae deletion strains, locus YOR270C, strain vph1, stronger effect = lower value 0.964 | S. cerevisiae deletion strains, locus YOR290C, strain snf2, stronger effect = lower value 0.934 | S. cerevisiae deletion strains, locus YOR316C, strain cot1, stronger effect = lower value 1 | S. cerevisiae deletion strains, locus YPL051W, strain arl3, stronger effect = lower value 1 | S. cerevisiae deletion strains, locus YPL078C, strain atp4, stronger effect = lower value 0.945 | S. cerevisiae deletion strains, locus YPL106C, strain sse1, stronger effect = lower value 0.964 | S. cerevisiae deletion strains, locus YPL240C, strain hsp82, stronger effect = lower value 0.987 | S. cerevisiae deletion strains, locus YPL241C, strain CIN2, stronger effect = lower value 1.02 | S. cerevisiae deletion strains, locus YPL256C, strain CLN2, stronger effect = lower value 0.994 | S. cerevisiae deletion strains, locus YPR119W, strain clb2, stronger effect = lower value 0.988 | S. cerevisiae deletion strains, locus YPR141C, strain kar3, stronger effect = lower value 0.996 | S. cerevisiae deletion strains, locus YPR163C, strain tif3, stronger effect = lower value 1 | S. cerevisiae deletion strains, locus YPR167C, strain met16, stronger effect = lower value 1.01 | S. cerevisiae deletion strains, strain wtn01, stronger effect = lower value 1.01 | S. cerevisiae strains, strain wild type, stronger effect = lower value 1.07
